In PubChem BioAssay (NCI) one finds growth data, which are given here for eight molecules.

The panel holds about 83,000 compounds, 20% with a hit somewhere; the sample as a whole holds those more often.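 Activity criterion: percent growth below 10, measured after cells in 96-well plates were exposed to a single compound concentration for 48 hours.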 Unmarked numbers belong to inactive results. Active and inactive are the calls of the source.

Among the test systems are NCI-H23 lung; NCI-H226 lung; HOP-62 NSCLC; NCI-H460 lung; HOP-92 NSCLC; NCI-H522 lung; A549/ATCC NSCLC; 786-0 renal; COLO 205 colon; DU-145 prostate; K-562 leukemia; MALME-3M melanoma; MDA-MB-231 breast; RXF 393 renal; SF-268 CNS; SF-295 CNS; UACC-257 melanoma; M14 melanoma; SF-539 CNS.
What all share (experiment): NCI-60 one-dose screen, 48 h (100 = growth as untreated, 0 = no growth, -100 = all killed)
Details in all cases: 10 µM unless noted

Take `CSc1ccc(N=C=C(c2ccccc2)c2ccccc2)cc1`: the growth is 99% in the test with NCI-H23 lung; 95.7% in the test with NCI-H226 lung; 96.1% with HOP-62 NSCLC; 102% in the test with NCI-H460 lung; 85.4% in the test with HOP-92 NSCLC; 71.8% in the test on NCI-H522 lung. Moreover, the growth in the test on A549/ATCC NSCLC is 78.4%; in the test with 786-0 renal it was 95.6%; with COLO 205 colon, 107%; in the test on DU-145 prostate, 109%; in the test on K-562 leukemia, 60.4%; in the test on MALME-3M melanoma, 105%. Also, the growth in the test with MDA-MB-231 breast is 84.7%; in the test on RXF 393 renal, 105%; in the test on SF-268 CNS, 95.8%; with SF-295 CNS it was 96.1%; with UACC-257 melanoma it was 93.3%; in the test with M14 melanoma, 80.4%.
Consider `CN1CCN(c2ccc3nc(-c4ccc5nc(-c6ccc(OCCC(C)(C)C)cc6)[nH]c5c4)[nH]c3c2)CC1`, for which the growth in the test with NCI-H23 lung is -3.61% (active); in the test with NCI-H226 lung, 95.3%; with HOP-62 NSCLC, 21.5%; in the test on NCI-H460 lung, -80% (active); in the test with HOP-92 NSCLC, 69.6%; with A549/ATCC NSCLC, -45.3% (active). Also, the growth in the test with 786-0 renal was -60.2% (active); in the test on COLO 205 colon it was 5.08% (active); in the test on DU-145 prostate it was -80.9% (active); with MALME-3M melanoma, 18.2%; in the test with MDA-MB-231 breast, -33.3% (active); in the test on RXF 393 renal, -72.1% (active). In addition, the growth in the test with SF-268 CNS is 56.6%; with SF-295 CNS, 50.9%; with SF-539 CNS, -72.3% (active); with UACC-257 melanoma, 110%; with M14 melanoma it was -11.2% (active).
For the molecule `COc1ccc2nc3cc(Cl)ccc3c(N3CCN(c4ccnc(N5CCN(C)CC5)n4)CC3)c2c1`, the growth in the test on NCI-H23 lung is 34.6%; in the test on NCI-H226 lung, 90.2%; with HOP-62 NSCLC it was 73.4%; in the test on NCI-H460 lung it was 64.7%; with HOP-92 NSCLC, 59.6%; in the test on NCI-H522 lung, -60.4% (active). For the same molecule, the growth was 83.4% in the test with A549/ATCC NSCLC; 78.9% in the test on 786-0 renal; -45.3% (active) in the test on COLO 205 colon; 3.84% (active) in the test with DU-145 prostate; -36.1% (active) in the test with K-562 leukemia; 83.8% with MALME-3M melanoma. Moreover, the growth was 28.3% in the test on MDA-MB-231 breast; 10.5% in the test on RXF 393 renal; 52.8% with SF-268 CNS; 93.9% in the test with SF-295 CNS; 90.7% with UACC-257 melanoma; 58.5% in the test on M14 melanoma.
Take `COc1cccc(-n2cc(-c3nc(Nc4cc(C)[nH]n4)c4ccccc4n3)nn2)c1`: the growth in the test with NCI-H23 lung is 61.1%; in the test with NCI-H226 lung it was 49.9%; with HOP-62 NSCLC, 50.2%; with NCI-H460 lung, 44.9%; in the test with HOP-92 NSCLC, 35.8%; with NCI-H522 lung, 9.97% (active). The growth with A549/ATCC NSCLC is 35.9%; in the test with 786-0 renal, 51.4%; in the test with COLO 205 colon, 85.8%; in the test on DU-145 prostate, 66.4%; in the test with K-562 leukemia, 27%; with MALME-3M melanoma, 42.9%. Also, the growth in the test with MDA-MB-231 breast is 63.4%; with SF-268 CNS, 64.1%; with SF-295 CNS it was 37.7%; in the test with SF-539 CNS, 52.9%; in the test with UACC-257 melanoma, 83.4%; in the test on M14 melanoma it was 54.1%.
Take `Clc1nc(Cl)c2c3c(sc2n1)CCCC3`: the growth in the test with NCI-H23 lung is 32.5%; in the test on NCI-H226 lung it was 3.63% (active); in the test with HOP-62 NSCLC, 91.4%; in the test on NCI-H460 lung, 109%; in the test with HOP-92 NSCLC it was 103%; with NCI-H522 lung, 7.65% (active). Further, the growth in the test with A549/ATCC NSCLC is 120%; with 786-0 renal, 96.1%; in the test with COLO 205 colon it was 5.1% (active); in the test on DU-145 prostate it was -55.3% (active); in the test with K-562 leukemia it was -33.2% (active); in the test with MALME-3M melanoma, 45%. Moreover, the growth in the test with MDA-MB-231 breast is 62.4%; in the test with RXF 393 renal, -19.4% (active); in the test with SF-268 CNS, 26.1%; with SF-295 CNS, 104%; in the test on SF-539 CNS it was 105%; with UACC-257 melanoma, 81.2%. Further, the growth in the test with M14 melanoma is 21.1%.
Consider `O=S(=O)(NCCCNc1cc(-c2cn(-c3ccccc3)nc2-c2ccccc2)ccn1)c1ccc(C(F)(F)F)cc1`, for which the growth with NCI-H23 lung is 58.7%; with NCI-H226 lung, 54.3%; in the test with HOP-62 NSCLC, 82%; in the test on NCI-H460 lung, 50.7%; in the test with HOP-92 NSCLC it was 32.2%; in the test on NCI-H522 lung, 72.1%. In addition, the growth with A549/ATCC NSCLC was 40.9%; with 786-0 renal it was 29%; in the test with COLO 205 colon, 33.1%; with DU-145 prostate, 75.9%; in the test with K-562 leukemia it was 15.8%; in the test with MALME-3M melanoma, 70%. The growth in the test on MDA-MB-231 breast is 52.5%; with RXF 393 renal, 48%; in the test with SF-268 CNS, 58.2%; with SF-295 CNS it was 38.8%; with M14 melanoma, 53.1%.
Take `CC(=O)C1=C(O)C=C2Oc3c(C(=O)/C=C/c4cc(C(F)(F)F)cc(C(F)(F)F)c4)c(O)c(C)c(O)c3[C@]2(C)C1=O`: the growth in the test with NCI-H23 lung is -55.8% (active); in the test on NCI-H226 lung, -56.5% (active); in the test on HOP-62 NSCLC, -52.6% (active); in the test with NCI-H460 lung, -32.6% (active); in the test with HOP-92 NSCLC it was -41.2% (active); with NCI-H522 lung it was -36% (active). Also, the growth in the test on A549/ATCC NSCLC was -46.7% (active); with 786-0 renal, -46.3% (active); with COLO 205 colon it was -66.6% (active); in the test with DU-145 prostate it was -71.4% (active); in the test on K-562 leukemia it was -20.7% (active); in the test on MALME-3M melanoma it was -65.6% (active). Besides, the growth in the test on MDA-MB-231 breast is -38.8% (active); with RXF 393 renal, -48.6% (active); in the test on SF-268 CNS, -18.1% (active); in the test on SF-295 CNS, -17.4% (active); in the test with UACC-257 melanoma, -51.4% (active); in the test with M14 melanoma, -59.1% (active).
In the case of `COc1ccc(/C=C2\CN(C(=O)CCN3CCC(=NO)CC3)C/C(=C\c3ccc(OC)cc3)C2=O)cc1`, the growth in the test on NCI-H23 lung was -4.73% (active); in the test with NCI-H226 lung, 70%; in the test with HOP-62 NSCLC it was 44.8%; in the test on NCI-H460 lung, -34.5% (active); in the test on HOP-92 NSCLC, 89%; in the test with NCI-H522 lung, -29.7% (active). Besides, the growth with A549/ATCC NSCLC is 36.5%; with 786-0 renal, -10.3% (active); in the test on COLO 205 colon it was -23.7% (active); with DU-145 prostate it was 22.6%; with K-562 leukemia, 4.21% (active); in the test with MALME-3M melanoma, -40.9% (active). The growth in the test with MDA-MB-231 breast was -57.9% (active); in the test with RXF 393 renal, -81.2% (active); in the test with SF-268 CNS, 13.3%; in the test with SF-295 CNS, 8.38% (active); in the test with SF-539 CNS, -25.5% (active); in the test on UACC-257 melanoma, 22.9%. Moreover, in the test on M14 melanoma, the growth is 7.58% (active).
